According to PubChem BioAssay AID1159580 (chemical genetic matrix, 2015):
“And” between values parts separate entries of the source, which are not always exact repeats. Equal entries are not always repeated. Screen size: about 5,500 compounds; about 2,000 (36%) were called active. Inconclusive results (about 18%) are left out. No stated cut-off is given here; in the data, active means normalized growth mostly below about 0.91 (no sharp cut-off); inconclusive means no clear call, values can overlap the other calls; inactive means mostly above about 0.92. The list shows a part of the results.

Assay: chemical genetic growth profiling, strain panel (AID 1159580);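 further: tested at 20 µM; growth read once vehicle control cultures reached saturation at 30 °C; 1 = growth at the plate median or of vehicle wells; lower values mean less growth of the strain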
Conditions: S. cerevisiae deletion strains, growth OD

Measured: normalized growth

CCCCCCC(C)OC(=O)COc1ccc(Cl)cc1Cl (configuration not stated)
inactive: locus YAL013W, strain DEP1, hits give low values 0.981 | locus YAL021C, strain ccr4, hits give low values 0.991 | locus YAL026C, strain drs2, hits give low values 0.993 | locus YAL030W, strain snc1, hits give low values 0.99 | locus YBL061C, strain skt5, hits give low values 0.996 | locus YBR009C, strain hhf1, hits give low values 0.985 | locus YBR021W, strain FUR4, hits give low values 1 | locus YBR023C, strain chs3, hits give low values 0.99 | locus YBR171W, strain sec66, hits give low values 0.99 | locus YBR229C, strain ROT2, hits give low values 0.996 | locus YBR231C, strain swc5, hits give low values 0.984 | locus YBR279W, strain paf1, hits give low values 0.994 | locus YCL011C, strain gbp2, hits give low values 0.987 | locus YCL016C, strain dcc1, hits give low values 0.988 | locus YCL029C, strain bik1, hits give low values 1 | locus YCL061C, strain MRC1, hits give low values 0.993 | locus YCL069W, strain vba3, hits give low values 0.992 | locus YCR088W, strain abp1, hits give low values 0.996 | locus YDL005C, strain med2, hits give low values 0.996 | locus YDL035C, strain GPR1, hits give low values 0.955 | locus YDL040C, strain nat1, hits give low values 0.985 | locus YDL074C, strain BRE1, hits give low values 0.968 | locus YDL101C, strain DUN1, hits give low values 0.985 | locus YDL134C, strain PPH21, hits give low values 1 | locus YDL185W, strain tfp1, hits give low values 1.01 | locus YDL192W, strain arf1, hits give low values 1 | locus YDR001C, strain nth1, hits give low values 0.99 | locus YDR069C, strain doa4, hits give low values 0.97 | locus YDR101C, strain arx1, hits give low values 0.996 | locus YDR137W, strain rgp1, hits give low values 0.987 | locus YDR150W, strain NUM1, hits give low values 1.01 | locus YDR159W, strain sac3, hits give low values 0.992 | locus YDR162C, strain NBP2, hits give low values 0.939 | locus YDR195W, strain ref2 0.957 | locus YDR297W, strain sur2, hits give low values 0.988 | locus YDR318W, strain mcm21, hits give low values 1 | locus YDR334W, strain swr1, hits give low values 0.988 | locus YDR335W, strain msn5, hits give low values 0.994 | locus YDR388W, hits give low values 1 | locus YDR392W, strain spt3, hits give low values 0.997 | locus YDR502C, strain sam2, hits give low values 1 | locus YEL003W, strain gim4, hits give low values 0.988 | locus YEL037C, strain rad23, hits give low values 0.995 | locus YEL061C, strain CIN8 (second series), hits give low values 0.988 | locus YEL061C, strain CIN8, hits give low values 0.986 | locus YER015W, strain faa2, hits give low values 0.991 | locus YER016W, strain bim1, hits give low values 0.99 | locus YER110C, hits give low values 1 | locus YER111C, strain swi4, hits give low values 1 | locus YER155C, strain BEM2 (second series), hits give low values 0.989 | locus YER155C, strain BEM2, hits give low values 0.976 | locus YER167W, strain BCK2, hits give low values 0.986 | locus YFR010W, strain ubp6, hits give low values 0.992 | locus YGL078C, strain dbp3, hits give low values 0.996 | locus YGL086W, strain mad1, hits give low values 0.997 | locus YGL167C, strain pmr1, hits give low values 0.993 | locus YGL173C, strain kem1, hits give low values 0.989 | locus YGL227W, strain vid30, hits give low values 0.979 | locus YGL240W, strain doc1, hits give low values 1 | locus YGL248W, strain PDE1, hits give low values 0.991 | locus YGL253W, strain hxk2, hits give low values 0.987 | locus YGR078C, strain PAC10, hits give low values 0.988 | locus YGR135W, strain pre9, hits give low values 1.01 | locus YGR229C, strain SMI1, hits give low values 0.891 | locus YGR252W, strain gcn5, hits give low values 1 | locus YHR013C, strain ard1, hits give low values 0.988 | locus YHR027C, strain rpn1, hits give low values 0.996 | locus YHR030C, strain SLT2, hits give low values 0.974 and 1.03 | locus YHR079C, strain IRE1 (second series), hits give low values 0.997 | locus YHR079C, strain IRE1, hits give low values 1.02 | locus YHR094C, strain hxt1, hits give low values 0.998 | locus YHR129C, strain ARP1, hits give low values 0.977 | locus YHR142W, strain chs7, hits give low values 0.988 | locus YHR200W, strain rpn10, hits give low values 0.993 | locus YIL066C, strain RNR3, hits give low values 0.963 | locus YIL073C, strain SPO22, hits give low values 0.957 | locus YIL125W, strain kgd1, hits give low values 0.996 | locus YIR030C, strain dcg1, hits give low values 0.996 | locus YJL092W, strain hpr5, hits give low values 0.994 | locus YJL095W, strain BCK1 (second series), hits give low values 0.983 | locus YJL095W, strain BCK1, hits give low values 0.94 and 1.03 | locus YJL115W, strain asf1, hits give low values 0.989 | locus YJL129C, strain trk1, hits give low values 0.953 | locus YJL134W, strain LCB3, hits give low values 0.98 | locus YJL154C, strain vps35, hits give low values 0.994 | locus YJL164C, strain tpk1, hits give low values 0.969 | locus YJL166W, strain qcr8, hits give low values 0.989 | locus YJL168C, strain set2, hits give low values 1 | locus YJL187C, strain SWE1 (second series), hits give low values 0.998 | locus YJL187C, strain SWE1, hits give low values 0.992 | locus YJR043C, strain POL32, hits give low values 0.969 | locus YJR066W, strain TOR1, hits give low values 0.949
